Assay results taken from PubChem BioAssay (NCATS).
Records with an inconclusive call do not appear. Activity calls are given as the source filed them. Unless noted, calls follow the shape of the dose curve; as a rule, active = well fitted curve in the direction sought with a large enough effect; inconclusive = small, poorly fitted or top-dose-only effect, or another doubt; inactive = no such curve, though single readings can be large; an effect the other way counts as inactive or inconclusive.

What was measured:
[1] = biological target: DNA repair nuclease/redox regulator APEX1 (Homo sapiens) (UniProt P27695); test: qHTS Validation Assay for Inhibitors of the Human Apurinic/apyrimidinic Endonuclease 1 (APE1) (AID 1705;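 also: TAMRA fluorescence gain over two minutes as APE1 cuts a quenched THF abasic duplex; series mostly up to about 57 µM; % is scaled to controls: 0 for no effect and ±100 for the full control effect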)
In short: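 Endonuclease activity of human APE1 is followed as dequenching when the enzyme incises a tetrahydrofuran abasic site in a short duplex labelled 5'-TAMRA/3'-BHQ-2 (50 nM final), after 15 min enzyme–compound preincubation at room temperature.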

[2] = Counterscreen for APE1 Inhibitors: Fluorescent Dye Displacement Validation Assay (AID 1707);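 also: plate controls were ThO with dsDNA and no compound for no effect and ThO without dsDNA for full effect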
In short: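 Thiazole Orange displacement from dsDNA: 250 nM ThO with 50 nM TAMRA-labelled abasic-site (tetrahydrofuran) duplex in 50 mM Tris-HCl pH7.5, 50mM NaCl, 2 mM MgCl2, 0.01% Tween-20. Loss of endpoint fluorescence (ex 480 nm, em 540 nm) flags DNA binders.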

[3] = biological target: Endonuclease 4 (Escherichia coli (strain K12)) (UniProt P0A6C1); test: Counterscreen for APE1 Inhibitors: qHTS Validation Assay for Inhibitors of Endonuclease IV (AID 1708); also: % is scaled to controls: 0 for no effect and ±100 for the full control effect
In short: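 2 nM enzyme was preincubated with compounds for 15 min at room temperature in 50 mM Tris-HCl pH 7.5, 50 mM NaCl, 2 mM MgCl2, 1 mM DTT, 0.01% Tween-20. 50 nM THF-abasic TAMRA/BHQ-2 duplex substrate started the reaction.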

[4] = qHTS for differential inhibitors of proliferation of Plasmodium falciparum line 7G8 (AID 1815);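 also: parasite growth measured after three days of incubation; plate controls were vehicle wells for no effect and reference inhibitor wells for full effect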
[5] = qHTS for differential inhibitors of proliferation of Plasmodium falciparum line GB4 (AID 1816); settings: Potency: Plasmodium falciparum GB4 proliferation inhibition;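 also: parasite growth measured after 72 h incubation; 0% = vehicle DMSO and -100% = reference inhibitor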
[6] = qHTS for differential inhibitors of proliferation of Plasmodium falciparum line D10 (AID 1877);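 also: parasites grown with compound for 72 h before DNA staining; plate controls were vehicle wells for no effect and reference inhibitor wells for full effect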
[7] = biological target: Ferritin light chain (Equus caballus) (UniProt P02791); test: qHTS Validation Assay for Identification of Novel General Anesthetics (AID 2323); also: series mostly up to about 77 µM; % is scaled to controls: 0 for no effect and ±100 for the full control effect
In short: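 Apoferritin from horse spleen (10 uM) was mixed with 1-aminoanthracene at 50% saturation in PBS, then compounds were added. After 10 min at room temperature, fluorescence was read (ex 380 nm, em 535 nm) and normalized to free-probe and complex controls.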

[8] = biological target: ATP-dependent DNA helicase Q1 (Homo sapiens) (UniProt P46063); test: qHTS Validation Assay for Inhibitors of RecQ-Like Dna Helicase 1 (RECQ1) (AID 2353);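 also: plate controls were DMSO vehicle for no effect and enzyme-free control for full effect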
In short: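 50 nM RECQ1T1 preincubated 15 min with compound in Tris pH 8.0 buffer with MgCl2, DTT, Tween-20 and 2.5 ug/ml poly(dI-dC); started with 200 nM TAMRA/BHQ-2 forked duplex and 2 mM ATP. Unwinding read as fluorescence (525/598 nm), two reads 2 h apart.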

[9] = biological target: RecQ-like DNA helicase BLM (Homo sapiens) (UniProt P54132); test: qHTS Validation Assay for Inhibitors of Bloom's syndrome helicase (BLM) (AID 2364);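 also: plate controls were DMSO vehicle for no effect and enzyme-free control for full effect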
In short: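 BLM 50 nM in 25 mM Tris-HCl pH 8.0, 5 mM NaCl, 2 mM MgCl2, 1 mM DTT, 0.01% Tween-20, 2.5 ug/ml poly(dI-dC); 15 min cpd preinc, RT. Start: 200 nM forked DNA + 2 mM ATP (final). TAMRA read, 2 reads 2 h apart.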

[10] = Validation screen for small molecules that induce DNA re-replication in MCF 10A normal breast cells (AID 463097); also: 0% is about no effect; nearly all actives have a fitted effect of over 60% in size
In short: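 DNA re-replication was detected as a rise in nuclei with elevated Hoechst fluorescence after a 48 hr compound exposure of MCF 10A cells at 37 C.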

[11] = Quantitative high throughput screen for delayed death inhibitors of the malarial parasite plastid, 96 hour incubation (AID 488745); also: series mostly up to about 29 µM; % is scaled to controls: 0 for no effect and ±100 for the full control effect; nearly all actives have a fitted effect of over 70% in size
In short: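 P. falciparum carrying an integrated firefly luciferase reporter, grown in erythrocytes (2% hematocrit, 0.1% parasitemia final) in RPMI 1640/0.5% Albumax, was exposed to compound for 96 h (two generations) at 37 C, 5% CO2. Luminescence decrease indicated growth inhibition.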

[12] = Quantitative high throughput screen for delayed death inhibitors of the malarial parasite plastid, 48 hour incubation (AID 488752); also: % is scaled to controls: 0 for no effect and ±100 for the full control effect; nearly all actives have a fitted effect of over 65% in size
In short: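 Erythrocytes infected with P. falciparum carrying an integrated firefly luciferase reporter (2% hematocrit, 0.1% parasitemia final) were exposed to compounds in RPMI 1640/0.5% Albumax for 48 h at 37 C, 5% CO2. Growth inhibition was scored as reduced luminescence.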

[13] = biological target: M-phase phosphoprotein 8 (Homo sapiens) (UniProt Q99549); test: qHTS Validation Assay for Inhibitors for MPP8 Chromodomain Interactions with Methylated Histone Tails (AID 488949);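 also: AlphaScreen signal from MPP8 chromodomain bound to biotinylated H3K9me3 peptide; top concentration of the series differs between compounds; % is scaled to controls: 0 for no effect and ±100 for the full control effect; nearly all actives have a fitted effect of over 55% in size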
In short: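 Disruption of the preformed MPP8–trimethyl-H3K9 peptide complex (both 50 nM, 30 min, RT) is measured after 30 min compound exposure, using AlphaScreen proximity beads; aurintricarboxylic acid titration serves as plate control.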

[14] = biological target: Transient receptor potential cation channel subfamily V member 1 (Homo sapiens) (UniProt Q8NER1); test: HTS Assay for Compounds that Act as Enhancers of the Vanilloid Receptor 1 (AID 488979); also: 0% is about no effect
In short: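 TRPV1-expressing cells loaded with Fluo-8 calcium dye; compounds added and calcium influx read kinetically for 3 min (agonist phase), then capsaicin at EC20 added and read 2 min more for enhancement. Fluorescence ex 480/em 520 nm.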

[15] = biological target: Thyrotropin receptor (Homo sapiens) (UniProt P16473); test: qHTS Assay for Antagonists of the Thyroid Stimulating Hormone Receptor (AID 488980); also: series mostly up to about 58 µM; 0% is about no effect
In short: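 Cells expressing human TSHR (HEK293) are dispensed in HBSS/HEPES containing 70 uM RO 20-1724, compound is added, then TSH at EC80 (4 nM final). Antibody in lysis buffer follows, 30 minutes at room temperature before HTRF detection.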

[16] = biological target: Thyrotropin-releasing hormone receptor (Homo sapiens) (UniProt P34981); test: qHTS for Small Molecule Agonists and Allosteric Enhancers of Human TRH Receptor: Validation Screen for Agonists (AID 493127;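 active = calcium activation more than 3 SD above the typical response in the agonist read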;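 also: intracellular calcium rise by fluo-8 fluorescence before TRH EC20 addition; 0% is about no effect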); settings: TRH receptor agonist cell assay; at 2 µM; active compounds read high
In short: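 TRHR-expressing cells were plated overnight in serum-containing medium, then loaded with fluo-8 calcium dye at room temperature for 30 min–1.5 h. After a 10 s baseline, compound was pin-transferred and calcium fluorescence (ex 480/em 530) read kinetically for agonist response.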

[17] = biological target: Galactokinase (Homo sapiens) (UniProt P51570); test: qHTS Validation Assay for Inhibitors of Human Galactokinase (GALK) (AID 493189); also: 0% is about no effect
In short: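 Compounds were pin-transferred into ATP buffer, then GALK-galactose mix was added (final 5 nM enzyme, 100 uM galactose, 35 uM ATP). After 1 h at room temperature, remaining ATP was measured luminescently.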

[18] = Validation screen for small molecules that induce DNA re-replication in SW480 colon adenocarcinoma cells (AID 504364); also: 0% is about no effect
In short: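 SW480 cells seeded at 250 per well were exposed to compound or DMSO for 48 hr at 37 C, 5% CO2, then stained with Hoechst for 40 min. DNA content per nucleus was imaged (405 nm ex, 500-530 nm em).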

[19] = system: Zika virus NS2B-NS3 protease; test: Primary screen GU AMC qHTS for Zika virus inhibitors (AID 1347154);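 also: 0% = no-inhibitor control and -100% = no-enzyme control; nearly all actives have a fitted effect of over 70% in size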
In short: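 Unlinked Zika NS2B hydrophilic domain/NS3 protease domain noncovalent complex (25 nM final) in 10 mM Tris-HCl pH 8.0, 0.01% Tween 20, with AMC peptide substrate. Fluorescence (ex 340, em 450 nm) change over 15 min, room temperature; percent inhibition fitted to 4-parameter Hill equation.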

[20] = Primary qHTS for small molecule stabilizers of the endoplasmic reticulum resident proteome: Secreted ER Calcium Modulated Protein (SERCaMP) assay (AID 1508630); also: % is scaled to controls: 0 for no effect and ±100 for the full control effect
In short: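 GLuc-SERCaMP-expressing SH-SY5Y cells, pretreated 16 h with compound, are challenged with thapsigargin to empty ER calcium stores; after 4 h, coelenterazine is added directly to the medium and luminescence is imaged.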

Thyrotropin-releasing hormone receptor (Homo sapiens), sequence (P34981 whole entry, looked up): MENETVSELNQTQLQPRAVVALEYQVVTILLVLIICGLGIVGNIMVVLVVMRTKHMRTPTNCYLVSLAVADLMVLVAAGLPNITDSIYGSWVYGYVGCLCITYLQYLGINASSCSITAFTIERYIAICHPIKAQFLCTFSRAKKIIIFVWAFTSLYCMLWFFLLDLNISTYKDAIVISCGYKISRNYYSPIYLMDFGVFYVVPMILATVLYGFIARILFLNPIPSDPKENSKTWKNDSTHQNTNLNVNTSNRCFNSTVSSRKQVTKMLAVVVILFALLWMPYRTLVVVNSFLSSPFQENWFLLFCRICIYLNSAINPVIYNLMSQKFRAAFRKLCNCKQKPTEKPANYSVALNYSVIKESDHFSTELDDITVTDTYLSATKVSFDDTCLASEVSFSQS
DNA repair nuclease/redox regulator APEX1 (Homo sapiens), sequence (P27695 whole entry, looked up): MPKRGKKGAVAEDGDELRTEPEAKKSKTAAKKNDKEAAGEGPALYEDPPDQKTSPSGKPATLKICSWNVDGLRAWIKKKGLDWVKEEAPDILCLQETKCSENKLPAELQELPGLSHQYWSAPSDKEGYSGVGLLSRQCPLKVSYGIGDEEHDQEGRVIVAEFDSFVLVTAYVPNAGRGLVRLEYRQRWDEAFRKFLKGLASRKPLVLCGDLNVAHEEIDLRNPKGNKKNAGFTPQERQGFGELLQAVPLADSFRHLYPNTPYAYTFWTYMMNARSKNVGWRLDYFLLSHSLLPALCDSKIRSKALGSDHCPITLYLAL
Ferritin light chain (Equus caballus), sequence (P02791 2-175 limits assumed): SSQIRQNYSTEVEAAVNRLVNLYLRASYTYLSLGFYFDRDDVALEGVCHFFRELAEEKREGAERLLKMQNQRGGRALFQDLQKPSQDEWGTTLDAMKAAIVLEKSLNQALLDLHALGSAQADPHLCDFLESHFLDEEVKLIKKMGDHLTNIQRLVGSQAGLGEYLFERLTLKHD
ATP-dependent DNA helicase Q1 (Homo sapiens), sequence (P46063 whole entry, looked up): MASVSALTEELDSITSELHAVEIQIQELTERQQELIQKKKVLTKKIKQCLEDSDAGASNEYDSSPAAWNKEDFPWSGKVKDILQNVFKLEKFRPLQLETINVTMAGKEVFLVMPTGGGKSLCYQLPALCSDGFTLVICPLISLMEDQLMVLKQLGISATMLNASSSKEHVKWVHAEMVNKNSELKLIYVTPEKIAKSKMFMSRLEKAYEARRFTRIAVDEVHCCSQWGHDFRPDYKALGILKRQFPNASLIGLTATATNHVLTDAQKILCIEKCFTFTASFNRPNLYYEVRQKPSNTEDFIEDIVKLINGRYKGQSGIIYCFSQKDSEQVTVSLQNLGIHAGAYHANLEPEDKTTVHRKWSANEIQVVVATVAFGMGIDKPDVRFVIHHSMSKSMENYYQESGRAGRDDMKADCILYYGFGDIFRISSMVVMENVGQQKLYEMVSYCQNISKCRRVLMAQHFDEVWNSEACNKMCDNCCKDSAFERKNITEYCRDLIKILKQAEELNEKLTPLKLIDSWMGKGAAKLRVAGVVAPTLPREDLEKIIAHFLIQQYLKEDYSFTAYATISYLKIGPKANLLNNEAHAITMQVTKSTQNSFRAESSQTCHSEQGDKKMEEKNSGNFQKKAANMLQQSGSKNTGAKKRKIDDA
M-phase phosphoprotein 8 (Homo sapiens), sequence (Q99549 whole entry, looked up): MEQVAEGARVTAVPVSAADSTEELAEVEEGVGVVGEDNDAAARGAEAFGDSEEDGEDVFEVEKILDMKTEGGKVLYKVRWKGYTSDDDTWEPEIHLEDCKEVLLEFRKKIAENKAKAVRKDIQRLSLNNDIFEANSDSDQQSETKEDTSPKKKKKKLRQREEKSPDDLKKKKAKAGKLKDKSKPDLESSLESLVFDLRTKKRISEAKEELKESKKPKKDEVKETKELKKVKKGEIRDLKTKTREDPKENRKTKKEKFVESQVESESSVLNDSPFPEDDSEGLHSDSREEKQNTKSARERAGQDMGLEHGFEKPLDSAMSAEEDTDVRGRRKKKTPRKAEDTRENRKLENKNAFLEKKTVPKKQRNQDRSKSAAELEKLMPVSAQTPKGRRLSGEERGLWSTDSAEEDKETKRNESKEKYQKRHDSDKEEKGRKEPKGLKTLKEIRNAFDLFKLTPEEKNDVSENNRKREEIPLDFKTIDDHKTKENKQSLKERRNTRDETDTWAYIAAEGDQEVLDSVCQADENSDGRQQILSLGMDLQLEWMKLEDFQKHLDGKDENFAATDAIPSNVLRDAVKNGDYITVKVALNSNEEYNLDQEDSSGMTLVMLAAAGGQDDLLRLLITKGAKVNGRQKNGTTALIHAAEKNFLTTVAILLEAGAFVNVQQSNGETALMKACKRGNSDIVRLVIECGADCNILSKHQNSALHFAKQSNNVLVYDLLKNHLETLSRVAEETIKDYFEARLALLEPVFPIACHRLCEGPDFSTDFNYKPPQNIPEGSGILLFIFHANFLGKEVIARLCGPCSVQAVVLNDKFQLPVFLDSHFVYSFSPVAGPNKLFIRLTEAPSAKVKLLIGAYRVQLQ
RecQ-like DNA helicase BLM (Homo sapiens), sequence (P54132 whole entry, looked up): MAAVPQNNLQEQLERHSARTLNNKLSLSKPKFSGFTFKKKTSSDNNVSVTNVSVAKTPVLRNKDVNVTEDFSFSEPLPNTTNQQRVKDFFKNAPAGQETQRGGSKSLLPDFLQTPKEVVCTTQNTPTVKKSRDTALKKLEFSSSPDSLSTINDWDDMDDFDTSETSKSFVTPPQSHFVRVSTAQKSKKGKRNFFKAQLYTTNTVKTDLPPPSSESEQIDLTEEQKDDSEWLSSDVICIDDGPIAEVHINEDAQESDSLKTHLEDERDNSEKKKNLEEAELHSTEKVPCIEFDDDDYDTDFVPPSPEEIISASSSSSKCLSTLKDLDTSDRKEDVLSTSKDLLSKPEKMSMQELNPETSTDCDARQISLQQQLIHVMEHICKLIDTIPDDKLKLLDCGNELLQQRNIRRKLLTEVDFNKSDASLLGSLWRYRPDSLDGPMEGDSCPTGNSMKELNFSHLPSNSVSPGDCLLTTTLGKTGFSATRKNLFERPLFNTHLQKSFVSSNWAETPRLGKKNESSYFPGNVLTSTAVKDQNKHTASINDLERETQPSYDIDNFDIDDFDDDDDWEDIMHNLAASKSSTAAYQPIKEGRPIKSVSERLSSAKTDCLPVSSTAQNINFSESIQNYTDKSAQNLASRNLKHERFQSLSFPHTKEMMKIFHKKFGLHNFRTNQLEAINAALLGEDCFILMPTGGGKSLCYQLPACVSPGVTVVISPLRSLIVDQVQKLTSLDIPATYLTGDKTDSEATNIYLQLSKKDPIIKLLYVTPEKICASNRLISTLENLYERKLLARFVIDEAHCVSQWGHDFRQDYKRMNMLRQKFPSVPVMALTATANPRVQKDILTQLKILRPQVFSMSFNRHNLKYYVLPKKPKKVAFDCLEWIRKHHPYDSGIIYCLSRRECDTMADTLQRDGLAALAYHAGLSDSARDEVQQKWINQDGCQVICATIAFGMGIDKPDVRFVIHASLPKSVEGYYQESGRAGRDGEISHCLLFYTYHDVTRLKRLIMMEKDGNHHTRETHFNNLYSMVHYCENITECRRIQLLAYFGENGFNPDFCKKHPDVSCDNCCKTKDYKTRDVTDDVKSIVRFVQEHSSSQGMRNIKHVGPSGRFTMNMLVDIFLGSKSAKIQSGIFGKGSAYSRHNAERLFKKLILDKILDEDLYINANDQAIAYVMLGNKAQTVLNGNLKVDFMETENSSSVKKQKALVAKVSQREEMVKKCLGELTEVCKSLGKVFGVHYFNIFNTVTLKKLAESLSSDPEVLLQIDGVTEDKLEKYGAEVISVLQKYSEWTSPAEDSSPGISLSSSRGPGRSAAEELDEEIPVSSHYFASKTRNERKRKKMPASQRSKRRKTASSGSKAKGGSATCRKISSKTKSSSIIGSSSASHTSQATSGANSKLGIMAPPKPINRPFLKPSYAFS
Thyrotropin receptor (Homo sapiens), sequence (P16473 whole entry, looked up): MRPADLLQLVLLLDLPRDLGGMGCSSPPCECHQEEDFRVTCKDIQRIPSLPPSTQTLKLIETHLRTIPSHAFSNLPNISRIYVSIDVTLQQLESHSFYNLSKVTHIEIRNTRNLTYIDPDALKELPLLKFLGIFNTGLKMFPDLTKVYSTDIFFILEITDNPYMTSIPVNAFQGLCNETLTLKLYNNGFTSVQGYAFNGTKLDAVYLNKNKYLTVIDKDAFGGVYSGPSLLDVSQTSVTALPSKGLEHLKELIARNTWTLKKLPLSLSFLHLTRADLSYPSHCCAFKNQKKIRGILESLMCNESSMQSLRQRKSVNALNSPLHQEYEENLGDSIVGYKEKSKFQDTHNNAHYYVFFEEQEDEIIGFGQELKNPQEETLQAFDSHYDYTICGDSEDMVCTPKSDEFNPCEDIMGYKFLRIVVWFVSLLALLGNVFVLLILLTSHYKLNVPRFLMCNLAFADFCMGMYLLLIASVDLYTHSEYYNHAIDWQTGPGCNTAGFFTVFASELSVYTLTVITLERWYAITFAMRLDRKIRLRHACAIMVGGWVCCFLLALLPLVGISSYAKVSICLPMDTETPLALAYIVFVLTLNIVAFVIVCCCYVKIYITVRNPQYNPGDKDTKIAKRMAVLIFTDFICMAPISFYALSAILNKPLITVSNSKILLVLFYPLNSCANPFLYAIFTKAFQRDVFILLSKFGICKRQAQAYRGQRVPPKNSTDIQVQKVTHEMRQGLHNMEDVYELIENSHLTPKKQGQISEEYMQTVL
Galactokinase (Homo sapiens), sequence (P51570 whole entry, looked up): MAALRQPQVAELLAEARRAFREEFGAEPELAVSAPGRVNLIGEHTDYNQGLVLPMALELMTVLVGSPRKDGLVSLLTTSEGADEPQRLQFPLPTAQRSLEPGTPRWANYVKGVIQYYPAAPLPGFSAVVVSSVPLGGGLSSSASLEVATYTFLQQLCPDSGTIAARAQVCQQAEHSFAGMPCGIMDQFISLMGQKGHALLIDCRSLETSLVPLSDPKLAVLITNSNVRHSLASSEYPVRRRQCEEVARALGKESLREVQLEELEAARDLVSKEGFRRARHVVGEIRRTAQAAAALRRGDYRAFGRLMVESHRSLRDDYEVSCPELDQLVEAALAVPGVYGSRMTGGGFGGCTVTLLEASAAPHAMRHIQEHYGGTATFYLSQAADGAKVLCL

Cn1cnc2c(NC3CCCC3)ncnc21
inactive: Potency [1] | Potency [2] | Potency [3] | Potency [4] | Potency [5] | Potency [6] | outcome [7] | Potency [8] | Potency [9] | Potency [10] | Potency [11] | Potency [12] | Potency [13] | outcome [14] | outcome [15] | activation [16] 0.875% | outcome [17] | outcome [18] | Potency [19] | Potency [20]
